Bioassay records as filed in PubChem.
A selection: hits, their analogues and other compounds. The true share with any hit is near 4.8%.
SMARCA2 act: SMARCA2 (BRM) function activators, primary screen, cell-based, luminescence, high throughput | AID 652017, 2013 | MG213 cells, MMTV-luciferase reporter, dexamethasone, overnight | activation, % at 9.1 µM | hit rate 1% among 370,000; in the data active = activation above about 7.8%;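 note: 0% = vehicle wells and 100% = reference activator wells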
DAX1 inh-1: DAX1 (NR0B1) inhibitors, primary screen, cell-based, HEK293, Gal4-DAX1, luciferase luminescence | Nuclear receptor subfamily 0 group B member 1 (Homo sapiens), P51843 | HEK293 Gal4-DAX1 luciferase reporter | inhibition, % at 6.75 µM | hit rate 0.99% among 340,000;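 active = inhibition above the mean over all tested compounds plus 3 SD, cut at about 4.2% in these data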;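 note: 0% = DAX1-transfected cells with DMSO and 100% = empty-vector control cells with DMSO; inhibition shows as a rise in luminescence from relieved DAX1 repression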
ssDAF-12 act: S. stercoralis DAF-12 nuclear receptor activators, primary screen, cell-based, luminescence, HEK293, GRIP1 co-expression, lit1-tk-luc; AID 652126, 2013; hit rate 1% among 370,000; HEK293 ssDAF-12/GRIP1 lit1-tk-luc reporter; % of 3 µM dafachronic acid response; Nuclear hormone receptor DAF-12 (Strongyloides stercoralis); activation, % at 6.8 µM;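 active = activation above the mean over all tested compounds plus 3 SD, cut at about 0.9% in these data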;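 note: 0% = DMSO-only wells and 100% = 3 µM delta7-dafachronic acid wells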
DAX1 inh-2: DAX1 (NR0B1) inhibitors on StAR promoter, primary screen, cell-based, luminescence, SF-1 (NR5A1), full-length DAX-1; HEK293T StAR-luciferase reporter, SF-1/DAX-1 repression relief; inhibition, % at 6.8 µM; hit rate 1.1% among 370,000;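 active = inhibition above the mean over all tested compounds plus 3 SD, cut at about 3.6% in these data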;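 note: 0% = DAX-1 cells with DMSO and 100% = cells lacking DAX-1 with DMSO; higher inhibition means more luminescence from relief of DAX-1 repression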
hcDAF-12 act: H. contortus DAF-12 nuclear receptor activators, primary screen, cell-based, luminescence, HEK293, lit1-tk-luc reporter. AID 652067, 2013. hit rate 1.4% among 370,000. activation, % at 6.8 µM. HEK293 hcDAF-12 lit1-tk-luc reporter; 0% DMSO, 100% Δ7-dafachronic acid;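 active = activation above the mean of all tested compounds plus 3 SD, cut at about 5.5% in these data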;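 note: 100% = response to 3 µM Δ7-dafachronic acid high control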
hgDAF-12 ag: H. glycines DAF-12 receptor agonists, primary screen, cell-based, luminescence, HEK293, GAL4 fusion, UAS-luciferase | Nuclear hormone receptor DAF-12 (Heterodera glycines), GAL4 fusion | HEK293 GAL4-hgDAF12 UAS-luciferase reporter, agonist luminescence; normalized to butyrate control | activation, % at 6.8 µM | hit rate 1.8% among 370,000;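 active = activation above a cutoff set at the mean of all screened compounds plus 3 SD, cut at about 10% in these data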;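 note: 0% = DMSO wells and 100% = sodium butyrate wells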
DAX1 conf: DAX1 (NR0B1) inhibitors relieving SF-1 repression, confirmation, cell-based, luminescence, HEK293T, full-length DAX-1, SF-1 activated StAR promoter | shares compounds with DAX1 inh-2 | HEK293T StAR-promoter luciferase reporter, SF-1/DAX-1 repression | inhibition, % at 6.8 µM | hit rate 87% among 2,400 | AID 652134, 2013;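 active = inhibition above the average of every tested compound plus 3 SD, cut at about 3.8% in these data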;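 note: 0% = DAX-1 cells with DMSO and 100% = no DAX-1 control cells with DMSO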
Target sequence (P51843 whole entry, looked up): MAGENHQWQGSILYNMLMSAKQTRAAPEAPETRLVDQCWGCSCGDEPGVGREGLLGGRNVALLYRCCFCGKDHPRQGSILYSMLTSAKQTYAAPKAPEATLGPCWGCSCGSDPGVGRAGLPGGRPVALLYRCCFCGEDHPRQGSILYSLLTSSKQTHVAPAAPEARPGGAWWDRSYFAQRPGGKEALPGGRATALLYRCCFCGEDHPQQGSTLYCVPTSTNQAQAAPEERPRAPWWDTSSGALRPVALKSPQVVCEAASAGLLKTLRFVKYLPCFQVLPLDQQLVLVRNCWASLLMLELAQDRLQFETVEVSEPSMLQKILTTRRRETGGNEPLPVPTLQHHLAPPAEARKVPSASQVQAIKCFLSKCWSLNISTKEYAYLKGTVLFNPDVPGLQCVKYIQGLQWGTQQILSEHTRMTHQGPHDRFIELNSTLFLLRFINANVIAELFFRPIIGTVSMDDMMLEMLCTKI
SF1 mutant ctr: StAR reporter signal changes without DAX1, counter-screen for DAX1 inhibitor project, cell-based, luminescence, AF-2 mutant SF-1, transactivation; AID 652136, 2013; inhibition, % at 6.8 µM; HEK293 StAR-luciferase, SF-1 AF2 mutant; hit rate 78% among 2,400; shares compounds with DAX1 inh-2;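 active = inhibition above the mean of all tested compounds plus 3 SD, cut at about 3% in these data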;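 note: 0% = DAX-1 transfected cells with DMSO and 100% = cells without DAX-1 with DMSO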
Starred values were filed as active, the others as inactive; . = no result given.

SMILES	SMARCA2 act	DAX1 inh-1	ssDAF-12 act	DAX1 inh-2	hcDAF-12 act	hgDAF-12 ag	DAX1 conf	SF1 mutant ctr
CN(c1ccccc1)S(=O)(=O)c1cccc(NC(=O)C2=NNC(=O)CC2)c1	-3.3	-2.5	-1.8	-1.6	-1.6	-5.0	.	.
S=C(c1ccc(-c2cc(Cl)ccc2Cl)o1)N1CCOCC1	-4.2	0.6	-1.2	0.3	-1.9	0.7	.	.
CS(=O)(=O)N1CCCCC1c1cc(C(=O)Nc2ccccc2)no1 (centres undefined)	3.4	.	-0.5	6.7*	2.4	11.2*	7.9*	7.0*
CCCC(=O)NC(c1cccc([N+](=O)[O-])c1)c1ccc2cccnc2c1O (centres undefined)	-7.2	-3.6	-1.2	-6.3	-3.4	-8.6	.	.
CCOc1ccc(N(CC(=O)Nc2ccccc2OCC)S(=O)(=O)c2c(C)noc2C)cc1	-3.8	0.1	-0.3	13.4*	0.6	1.0	15.6*	-6.6
O=C(O)c1ccccc1C(=O)Nc1ccccn1	1.2	-0.2	-1.5	-0.4	-1.0	0.5	.	.
O=C(NC1CCCc2ccccc21)c1ccccc1 (centres undefined)	-2.4	-0.2	-0.9	-0.1	-1.6	0.4	.	.
CCc1nnc(NCC(=O)N2CCc3ccccc32)s1	-0.7	1.1	-0.3	-0.2	2.2	-0.1	.	.
Cc1cc(C)n(C(=O)c2cccc([N+](=O)[O-])c2)n1	1.4	0.6	-1.0	-0.1	-0.2	0.6	.	.
Fc1cccc(Cc2c(-c3ccccc3)nc3ccc(Cl)cn23)c1	-0.9	.	-0.9	4.6*	0.6	3.2	-0.1	0.3
CCOC(=O)CC(=O)Nc1nc2ccccc2s1	1.5	-0.3	-0.8	0.0	0.0	1.9	.	.
COc1ccc(N=[N+]([O-])c2ccc(OC)cc2)cc1	0.9	1.3	0.9	7.9*	5.3	9.1	15.9*	6.8*
COc1cc(OC)c2c(-c3cccc(-c4ccc(NC(C)=O)cc4)c3)cc(=O)oc2c1	3.0	-0.9	-1.1	4.8*	-0.4	0.8	6.3*	-7.4
Cc1cccc(C(=O)Nc2ccn(C)n2)c1	2.0	1.9	-0.6	4.9*	-0.1	8.4	5.8*	3.0*
CN(CC(=O)NC(=O)NCc1ccco1)Cc1nc2ccccc2c(=O)[nH]1	-1.6	1.4	-0.6	0.3	-0.1	-0.4	.	.
CCSc1nnc2nc(C)cc(C)n12	-3.0	-0.2	-1.6	-0.1	0.2	-2.2	.	.
Cc1cccc(C(=O)Nc2ccc(C(=O)/C=C/c3ccncc3)cc2)c1	-6.2	-0.7	-0.7	-1.0	1.9	1.8	.	.
O=C(N1CCOCC1)N1CCC(n2nnc3cc(F)ccc32)CC1	0.0	0.6	-0.7	-0.8	-2.0	-0.9	.	.
COc1ccc2[nH]c3c(c2c1)CNCC3	-3.9	0.7	-0.7	-0.4	-0.3	-3.0	.	.
COc1cc(/C=C(\C#N)C(=O)Nc2ccccc2F)ccc1OCCN1CCOCC1	1.5	0.2	-0.8	4.5*	2.5	4.2	5.0*	2.0
COc1ccc(NC(=O)Nc2ncn(Cc3cccc(C(F)(F)F)c3)n2)cc1OC	-3.3	-0.9	-1.1	-0.8	-1.1	-5.5	.	.
O=C(Nc1ccccn1)c1ccc(C(=O)c2ccccc2)cc1	6.0	0.3	-0.5	9.0*	3.0	12.6*	10.9*	4.7*
Cc1cc(NC(=O)c2cc(C)on2)no1	-3.2	-0.3	-0.2	-0.6	3.3	0.3	.	.
CSc1ccccc1NC(=O)c1cc(C)on1	0.5	-0.5	-1.4	0.3	-0.2	0.5	.	.
COc1ccccc1Oc1ncnc2c1cnn2-c1ccccc1	2.9	0.5	-1.1	4.7*	2.1	11.6*	2.5	3.6*
SMILES	SMARCA2 act	DAX1 inh-1	ssDAF-12 act	DAX1 inh-2	hcDAF-12 act	hgDAF-12 ag	DAX1 conf	SF1 mutant ctr
O=C(CSc1ccccc1)NC1CCCCCC1	5.2	0.5	-0.2	6.2*	6.3*	9.2	7.7*	3.8*
CCOCc1nnc(NC(=O)c2cccc(OC)c2)s1	-1.9	2.2	0.0	2.1	2.4	3.7	.	.
O=C(Nc1ccccc1Cl)NC1CCCCCCC1	2.3	1.8	-0.6	5.2*	0.8	6.0	3.8*	2.4
COc1ccc(C=C(C#N)c2ccc(OC)cc2)cc1	4.2	4.0	-0.1	6.7*	2.7	16.7*	9.1*	4.0*
Cc1ccc(-c2csc(/C(C#N)=C(\O)CCl)n2)cc1	3.4	0.5	-1.5	5.1*	0.7	12.1*	3.2	2.4
O=c1[nH]c(=O)n([C@H]2C[C@H](O)[C@@H](CO)O2)cc1I	-3.1	0.2	0.1	5.6*	1.3	10.0	14.2*	6.1*
COc1ccc(OC)c(-c2nnc3n2N=C(c2ccc(OC)c(OC4CCOC4)c2)CS3)c1 (centres undefined)	5.8	-1.0	-1.8	4.9*	-4.2	-3.0	19.4*	-9.8
O=C(CNC(=O)c1cccs1)c1ccc(F)cc1	7.8	1.0	-0.5	4.7*	4.9	13.2*	16.3*	6.9*
O=C(C1CCCN(S(=O)(=O)c2cccc3nsnc23)C1)N1CCN(c2ccccn2)CC1 (centres undefined)	-3.3	-3.0	-1.7	-1.8	-1.8	-3.4	.	.
Cc1ccc(Cn2cc(CN3CC(N4CCN(C5CCN(C)CC5)CC4)CS3(=O)=O)nn2)cc1 (centres undefined)	-1.3	.	-1.0	4.7*	0.1	-1.7	2.6	4.1*
CCCCCCCCN1C(=O)[C@@H](CC(=O)NCCCOC)C[C@@]2(C(=O)OC)C1=C[C@H](COCc1ccccc1)O[C@@H]2C	-1.4	.	-0.9	0.7	-0.5	3.4	.	.
Cc1ccc(O)c(N=Nc2ccccc2)n1	2.8	1.1	0.0	5.6*	4.2	12.4*	10.3*	6.5*
Cn1cc(CCNC(=O)c2ccc3nc(Cc4ccccc4F)oc3c2)cn1	2.4	2.4	-0.7	5.0*	4.0	11.9*	7.1*	5.8*
